In PubChem BioAssay (NCI):
Where “and” joins values, the source holds several entries; their conditions need not be identical. Equal values may be shown once. This is part of a sample that, as a whole, favours compounds with a hit. Of some 79,000 tested, about 15% had one in any assay. Calls of active or inactive are those of the source. Rule as the data show it: active = growth inhibition above about 70%; inactive = the rest.

Assay: NCI Yeast Anticancer Drug Screen. Data for the bub3 strain (AID 167)
Conditions: S. cerevisiae bub3 mutant strain, hits give high values; at 50.0 µM unless noted
Method in brief: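 Steps: expose the mutant yeast strain to compound; grow alongside vehicle-treated cultures; measure growth; express inhibition against the vehicle cultures.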

Structure (SMILES) | growth inhibition
Cn1c([N+](=O)[O-])cnc1CSc1nc(-c2ccccc2)no1 | 5.25% (inactive)
CCOc1nc(=O)n(C2OC(CO)C(O)C2O)s1 (configuration not stated) | -5.65% (inactive)
O=C(c1ccccc1)C1(c2ccccc2)OC1(C(=O)c1ccccc1)c1ccccc1 (configuration not stated) | -3.3% (inactive)
FC(F)(F)COP1(OCC(F)(F)F)=NP(OCC(F)(F)F)(OCC(F)(F)F)=NP(OCC(F)(F)F)(OCC(F)(F)F)=N1 | -3.45% (inactive)
O=C(O)c1nc2cn1/C=C\C=NCC1=CN3C=CC=NC3(C(=O)O)N1C2 (configuration not stated) | 1.05% (inactive)
CCC(=O)C(C)=O | 0.15% (inactive)
CCN(CC)C(=O)c1cc(OC)c(C(=O)N(CC)CC)cc1OC | -9.4% (inactive)
O=C(O)c1ccccc1SSc1ccccc1C(=O)O | 9% (inactive) and -0.65% (inactive)
CCCCCCCSCC(=O)OCC | -6.5% (inactive)
CCc1ccc(O)cc1O | -30.6% (inactive)
CCCCCCCCCCCCCCCCC(C#N)C(=O)O (configuration not stated) | -22.8% (inactive)
O=C1CCCC/C1=C/C=C/c1ccccc1 | -29.9% (inactive)
CC1(C)CC(=O)C(/C=N/C(=S)Nc2ccc(S(N)(=O)=O)cc2)=C(O)C1 | -16.6% (inactive)
CC(=O)OCC(OC(C)=O)C(OC(C)=O)C(OC(C)=O)C(OC(C)=O)C(=O)NC1CCc2ccccc2C1 (configuration not stated) | 0.25% (inactive)
O=c1[nH][nH]c(=O)c2c([N+](=O)[O-])cccc12 | 0.35% (inactive)
COc1ccccc1OC(=O)c1ccccc1 | 11.5% (inactive)
Cc1nc(N)c(N)c(=O)[nH]1 | -9.6% (inactive)
C=CCC(O)CCCCC (configuration not stated) | -11.3% (inactive)
OC1COC(OCc2ccccc2)C(O)C1O (configuration not stated) | 2.25% (inactive) and 6% (inactive)
COc1ccc(-c2cc(=O)c3c(O)c(O)c(OC)cc3o2)cc1O | -2.6% (inactive)
CCCCC(C(=O)O)N(C)C (configuration not stated) | 2.4% (inactive)
CCCCCCN(CCCCCC)CC(O)c1cc(-c2ccc(Cl)cc2)nc2c(Cl)cccc12 (configuration not stated) | -9.5% (inactive)

Assay: NCI Yeast Anticancer Drug Screen. Data for the mlh1 rad18 strain (AID 175)
Conditions: S. cerevisiae mlh1 rad18 strain growth inhibition, hits give high values; at 50.0 µM unless noted
Method in brief: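 Vehicle-treated cultures served as the reference for growth inhibition in a yeast strain carrying DNA damage repair alterations exposed to each compound.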

Structure (SMILES) | growth inhibition
O=c1[nH]c2[nH]c(=S)[nH]c(=O)c2[nH]1 | -13.8% (inactive)
CC(C)N(C(=O)c1ccccc1O)C(C)C | 2% (inactive)
[N-]=[N+]=NC1(N=[N+]=[N-])C(=O)Nc2ccccc2C1=O (configuration not stated) | 12.6% (inactive)
COc1ccc(N2CC[N+](c3ccc(N(C)C)cc3)=C2C2=[N+](c3ccc(N(C)C)cc3)CCN2c2ccc(OC)cc2)cc1 | 20.5% (inactive)
O=c1oc(-c2ccccc2CCl)nc2ccccc12 | -5.9% (inactive)
COC1OC(COC(=O)NCCCCC(=O)C(F)(F)F)C(O)C(O)C1O (configuration not stated) | 11.6% (inactive)
NC(CSCCB(O)O)C(=O)O (configuration not stated) | -20.4% (inactive)
Cc1ccc(C(=O)O)c(/C=C2\Cc3cc(C)cc(C)c3C2=O)c1 | 29.7% (inactive)
CC(CCO)CCCO (configuration not stated) | -26.8% (inactive)
Cc1ccc2sccc(=O)c2c1 | 7.6% (inactive)
[O-][N+](=Nc1ccc2c(c1)Cc1ccccc1-2)c1ccc2c(c1)Cc1ccccc1-2 | -7% (inactive)
FC(F)(F)c1ccc2ccc3ccc(Cl)cc3c2c1 | -6.55% (inactive)
O=C(NO)c1ccccc1 | 27.8% (inactive)
COC(=O)c1cc(C)n(C)c(=O)c1CN | 0.8% (inactive)
Cc1nc(-c2ccc(N=Cc3ccc(N4CCC5(CCCCC5)CC4)cc3)cc2)cs1 | -3% (inactive)
Cc1ccc(S(=O)(=O)NC(CCC(=O)N2CCOCC2)C(=O)O)cc1 (configuration not stated) | 8.6% (inactive)
O=C(Oc1ccc(Cl)cc1)c1ccc([N+](=O)[O-])cc1 | 0.2% (inactive)
O=[N+]([O-])c1ccc(N(CCO)CCO)cc1 | -17.1% (inactive)
Cn1c([N+](=O)[O-])cnc1CSc1nc(-c2ccccc2)no1 | 33.1% (inactive)
CCOc1nc(=O)n(C2OC(CO)C(O)C2O)s1 (configuration not stated) | 2.5% (inactive)
O=C(c1ccccc1)C1(c2ccccc2)OC1(C(=O)c1ccccc1)c1ccccc1 (configuration not stated) | 4.2% (inactive)
FC(F)(F)COP1(OCC(F)(F)F)=NP(OCC(F)(F)F)(OCC(F)(F)F)=NP(OCC(F)(F)F)(OCC(F)(F)F)=N1 | 6.8% (inactive)
O=C(O)c1nc2cn1/C=C\C=NCC1=CN3C=CC=NC3(C(=O)O)N1C2 (configuration not stated) | -18.9% (inactive)
CCC(=O)C(C)=O | 11.7% (inactive)
CCN(CC)C(=O)c1cc(OC)c(C(=O)N(CC)CC)cc1OC | -8.2% (inactive)
